# Screening results deposited in PubChem BioAssay by National Center for Advancing Translational Sciences (NCATS).
# In the library only some 19% were active in any assay of this set; here they are far more common.
# TDP1 cell CPT: qHTS for Inhibitors of human tyrosyl-DNA phosphodiesterase 1 (TDP1): qHTS in cells in presence of CPT; chicken DT40 Tdp1-/-;hTDP1 cells + 20 nM CPT, ATP luminescence, 48 h; Potency, µM (top dose mostly 46.2 µM), for inactives: at the top dose activity change, negative = growth inhibition, usual class: inhibitors; hit rate 12% among 420,000; AID 686979, 2013; further: potency means the concentration at half of the fitted maximal effect; on the % scale 0 is the no-effect control and ±100 the full control effect; nearly all actives have a fitted effect of over 55% in size
#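 Cell growth measured by CellTiter-Glo luminescence after a minimum 48 h, 37 C compound exposure with 20 nM CPT in Tdp1-knockout DT40 cells stably expressing hTDP1, seeded 400/well; qHTS titration format.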
# IL1B secr inh: qHTS for Inhibitors of Inflammasome Signaling: IL-1-beta AlphaLISA Primary Screen. activity change, % at 57.5 µM. THP-1 LPS/ATP IL-1B secretion, AlphaLISA, 16 h; hits give low values. hit rate 4.7% among 360,000. AID 743279, 2014; in the data active means activity change below about -50%; inconclusive means mostly about -30% to -49%; further: on the % scale 0 is the no-effect control and ±100 the full control effect
#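 Secreted IL-1B measured by AlphaLISA bead assay after 16 h compound exposure of THP-1 cells; compounds (final up to 57.5 uM) added 1 h before LPS (250 ng/mL) and ATP (1.25 mM) stimulation; lower signal means less secretion.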
# TDP1 cell noCPT: qHTS for Inhibitors of human tyrosyl-DNA phosphodiesterase 1 (TDP1): qHTS in cells in absence of CPT; AID 686978, 2013; Potency, µM (top dose mostly 46.2 µM), without a hit: top-dose activity change, negative = growth inhibition, usual class: inhibitors; DT40 Tdp1-/- hTDP1 cells, no CPT, ATP luminescence, 48 h; hit rate 15% among 420,000; further: potency means the concentration at half of the fitted maximal effect; on the % scale 0 is the no-effect control and ±100 the full control effect; nearly all actives have a fitted effect of over 55% in size
#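 DT40 Tdp1-/-;hTDP1 cells, no CPT (DMSO vehicle only), 400 cells/well; compounds pin-transferred; ≥48 hr, 37 °C; CellTiter-Glo 30 min RT dark, luminescence read.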
# TDP1 inh: qHTS Assay for Inhibitors of Tyrosyl-DNA Phosphodiesterase (TDP1); Tyrosyl-DNA phosphodiesterase 1 (Homo sapiens), Q9NUW8; recombinant TDP1, AlphaScreen DNA substrate cleavage; Potency, µM (titrated, usually from 130 µM), for the others: at the top dose activity change, negative = inhibition, usual class: inhibitors; hit rate 0.28% among 350,000; AID 485290, 2010; further: potency means the concentration at half of the fitted maximal effect; on the % scale 0 is the no-effect control and ±100 the full control effect; nearly all actives have a fitted effect of over 40% in size
# Target sequence (Q9NUW8 whole entry, looked up): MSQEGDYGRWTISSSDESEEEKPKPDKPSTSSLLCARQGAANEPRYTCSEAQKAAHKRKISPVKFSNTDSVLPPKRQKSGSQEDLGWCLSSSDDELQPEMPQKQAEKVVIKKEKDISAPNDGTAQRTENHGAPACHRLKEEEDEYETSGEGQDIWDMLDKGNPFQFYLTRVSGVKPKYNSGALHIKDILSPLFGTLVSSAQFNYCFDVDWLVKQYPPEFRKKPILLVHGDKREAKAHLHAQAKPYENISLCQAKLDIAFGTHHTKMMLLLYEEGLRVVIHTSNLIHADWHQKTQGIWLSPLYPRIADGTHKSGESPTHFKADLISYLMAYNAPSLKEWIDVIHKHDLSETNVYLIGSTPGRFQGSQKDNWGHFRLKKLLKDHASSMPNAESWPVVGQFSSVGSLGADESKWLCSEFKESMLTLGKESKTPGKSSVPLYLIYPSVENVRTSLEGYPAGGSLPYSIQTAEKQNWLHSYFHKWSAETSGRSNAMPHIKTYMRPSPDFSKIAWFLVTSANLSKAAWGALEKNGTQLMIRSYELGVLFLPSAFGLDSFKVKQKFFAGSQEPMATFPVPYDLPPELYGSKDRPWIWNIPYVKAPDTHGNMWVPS
#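 E. coli-derived human Tdp1, 1 nM final. Cpd preinc 15 min RT; substrate 15 nM final, 5 min RT; AS bead mix 10 ug/ml final, 10 min RT. Signal loss = tyrosine-FITC cleavage. No-enzyme wells = max signal.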
# TGFb SMAD3 inh: qHTS for Inhibitors of TGF-b | AID 588855, 2011 | HepG2 CAGA-GFP TGF-b/SMAD3 reporter, GFP fluorescence, 18 h; TGF-beta stimulated, 500 pg/mL final | hit rate 1.2% among 410,000 | Potency, µM (titrated, usually from 46.1 µM), inactives show at the top dose activity, negative = inhibition, usual class: inhibitors; further: potency means the concentration at half of the fitted maximal effect; on the % scale 0 is the no-effect control and ±100 the full control effect; nearly all actives have a fitted effect of over 65% in size
#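 Inhibition was scored as loss of TGF-beta-induced (500 pg/mL final, 18 hours, 37 degrees C) GFP in HEPG2 cells carrying a CAGA-GFP reporter, in DMEM with 1% FBS. Well GFP was summed per cell; Activity was normalised to unstimulated and stimulated DMSO wells, then concentration-response fitting.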
# HepG2 viability: qHTS for Inhibitors of TGF-b: Cytotox Counterscreen; HepG2 CAGA-GFP viability, ATP luminescence, 18 h; Potency, µM (series often up to 46.1 µM), for inactives: at the highest dose activity change, negative = cytotoxicity, actives largely listed as cytotoxic; hit rate 0.76% among 410,000; AID 588856, 2011; further: potency means the concentration at half of the fitted maximal effect
#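 CellTiter-Glo luminescence gave cytotoxicity after 18 hours at 37 degrees C. The cells were HepG2 CAGA-GFP in 1% FBS DMEM, stimulated with 500 pg/mL TGF-beta after compound addition. %Activity was normalised to no-cell wells (complete cell-killing) and DMSO (no toxicity), and curves were fitted and classified.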
# Starred values were filed as active, the others as inactive; ? = inconclusive; · = no result shown; [ ] = another dose, or the depositor's remark. Unless noted, the call rests on the fitted dose curve; in most records, active means well fitted curve in the direction sought with a large enough effect; inconclusive means small, poorly fitted or top-dose-only effect, or another doubt; inactive means no such curve, though single readings can be large; an effect the other way counts as inactive or inconclusive.
SMILES,TDP1 cell CPT,IL1B secr inh,TDP1 cell noCPT,TDP1 inh,TGFb SMAD3 inh,HepG2 viability
CC(=C/c1ccccc1)/C=N/NC(=O)c1cccs1,-13%,·,5.2µM*,5%,-17%,-22%
COc1ccccc1C1CN(Cc2c(O)cccc2OC)Cc2ccccc2O1 (stereo not drawn),6%[9.04 µM],·,-19%,·,·,·
COc1ccc(NC(=O)c2cc(C)nc3ccccc23)cc1S(=O)(=O)N1CCOCC1,0%,-17,3%,0%,9%,-13%
CN1CCc2c(n(CC(O)CN3C(=O)c4ccccc4S3(=O)=O)c3ccccc23)C1=O (stereo not drawn),5%,-19,-9%,4%[56.1 µM],24%,-1%
CCOC(=O)c1ccc(NC(=S)NCCc2ccccc2)cc1,?,67,21µM*,7%,?,-13%
CCc1noc(C)c1C(=O)N(C)CC(=O)Nc1ccc(OC)cc1,3%,8,-1%,·,8%,1%
CNc1nc(NCc2ccc(N(C)C)cc2)c2sccc2n1,18µM*,29,16µM*,·,24%,-34%
CCc1nc2c(cnn2-c2ccc(Cl)cc2)c(=O)n1-c1ccc2c(c1)OCCO2,?,12,18µM*,4%,-11%,3%
CCOc1ccc(S(=O)(=O)N(CC(=O)NCCc2ccc(OC)cc2)c2ccccc2)cc1,-5%,·,3%,·,6%,-14%
C(=C1c2ccccc2-c2ccccc21)c1ccncc1,?,-78*,23µM*,·,?,-9%
COCCCN1C(=O)c2[nH]nc(-c3ccccc3O)c2C1c1cccc(Cl)c1 (stereo not drawn),21µM*,10,2.9µM*,8%,-14%,-9%
CCCCNS(=O)(=O)c1ccc2nc(SCC(=O)c3ccccc3OC)[nH]c2c1,10µM*,?,?,8%,-29%,-35%
CC(C)c1cnc2c(c1SCC(=O)Nc1ccc(C(N)=O)cc1)c(=O)n(C)c(=O)n2C,-28%,·,?,5%,-15%,-14%
CCc1ccc(-c2nc(CSCC(=O)N3CCN(c4ccccn4)CC3)c(C)o2)cc1,23µM*,?,18µM*,9%,?,-30%
CN(C)c1ccc(CNC(=O)C2(C)Cc3c(-c4cccc(C(N)=O)c4)ccnc3O2)cc1 (stereo not drawn),15µM*,64,?,·,27%,-8%
Cc1cccc(C(c2sc3nc(-c4ccco4)nn3c2O)N2CCOCC2)c1 (stereo not drawn),0%,·,-23%,5%,1%,4%
COc1ccc(OC)c(S(=O)(=O)Nc2cnc3ccccc3c2)c1,?,63,23µM*,2%,2%,-26%
N#C/C(=C(/O)c1cc2ccccc2o1)c1nc2ccccc2s1,?,0,13µM*,1%,?,-1%
CCn1c2ccccc2c2nnc(SCc3ccc(C(=O)OC)o3)nc21,18µM*,-21,23µM*,-2%,-3%,-14%
CCCN1CCC(=O)N(CCO)CC1,15%,10,1%,·,3%,0%
C/C=C(\C)C(=O)Nc1cccc(C2=NOC3(C2)C[C@H](C(N)=O)N(C(=O)C(c2ccccc2)c2ccccc2)C3)c1 (stereo partly drawn),?,-2,?,6%,?,-12%
CC(NC(=O)COc1ccccc1Cl)c1ccccc1 (stereo not drawn),-19%,-12,?,·,-27%,-25%
CC(C)[C@H](NS(=O)(=O)c1ccccc1F)C(=O)NC1CCCCC1,-1%,8,12%,0%,1%,-1%
CC(C)OC(=O)Nc1ccc2c(c1)N(C(=O)N1CCN(C)CC1)c1ccccc1CC2,12µM*,-28,13µM*,·,-5%,-85%
O=C(NCC1OCCc2ccccc21)c1ccc(NC(=O)c2ccccc2Cl)cc1 (stereo not drawn),-21%,-73*,?,-3%,14%,15%
